Results taken from PubChem BioAssay (NCI).
The panel holds about 79,000 compounds, 15% with a hit somewhere; the sample as a whole holds those more often. Active and inactive are the calls of the source. No stated cut-off is given here; in the data, active means growth inhibition above about 70%; inactive means the rest.

Experiment: NCI Yeast Anticancer Drug Screen. Data for the rad52 strain (AID 147);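 further: 0% = growth of vehicle-treated control cultures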
Details: S. cerevisiae rad52 mutant growth inhibition, hits give high values
Experimental: Growth inhibition of yeast strains with defined genetic alterations is measured as a screen for potential anti-cancer activity. Selected strains with alterations in DNA damage repair or cell cycle control were exposed to compounds and growth inhibition was measured relative to vehicle treated controls. The strain used in this assay is rad52

Measured: growth inhibition

Cc1cc(=O)oc2c(C)c3occc(=O)c3cc12
active: at 100.0 µM 86%
inactive: at 1.2 µM 1% | at 3.7 µM 2% | at 11.0 µM 17% | at 33.0 µM 48%

COC(=O)CCC(NC(=S)N/N=C(\C)c1ccccn1)C(=O)OC (stereo not given)
inactive: at 1.2 µM -21% | at 3.7 µM -27% | at 11.0 µM 1% | at 33.0 µM 61%
active: at 100.0 µM 90%

O/N=C\c1c(O)ccc2ccccc12
inactive: at 1.2 µM -4% | at 3.7 µM 0% | at 11.0 µM 7% | at 33.0 µM 31%
active: at 100.0 µM 72%

CC12C(=O)OC(=O)C(c3ccccc31)c1ccccc12
inactive: at 1.2 µM -8% | at 3.7 µM -2% | at 11.0 µM -12% | at 33.0 µM -4% | at 100.0 µM 3%

CCOC(=O)CC1(C(=O)OCC)c2[nH]c3ccccc3c2CCN1Cc1ccccc1 (stereo not given)
inactive: at 1.2 µM -1% | at 3.7 µM 0% | at 11.0 µM 1% | at 33.0 µM 7% | at 100.0 µM 45%

CC(=O)Nc1ccc2c(c1)Cc1cc(N=C3C=CC(=O)O3)ccc1-2
inactive: at 1.2 µM 11% | at 3.7 µM 27%
active: at 11.0 µM 85% | at 33.0 µM 99% | at 100.0 µM 99%

COc1cc(C2SCC(=O)N2c2ccc(-c3ccc(-n4c(-c5ccccc5)nc5ccccc5c4=O)cc3)cc2)ccc1O (stereo not given)
inactive: at 1.2 µM -2% | at 3.7 µM 0% | at 11.0 µM 2% | at 33.0 µM 6% | at 100.0 µM 16%

CCCCCCCCCCCC1N=C(N)NC(CCCO)=C1C(=O)OC (stereo not given)
inactive: at 1.2 µM 5%
active: at 3.7 µM 99% | at 11.0 µM 99% | at 33.0 µM 99% | at 100.0 µM 99%
